# Screening results: PubChem BioAssay, National Center for Advancing Translational Sciences (NCATS)
# An excerpt weighted towards active compounds, which were near 10% of everything screened.
# MmCpn inh: M. maripaludis TRiC chaperonin inhibition. Potency, µM (titrated, usually from 76.9 µM), usual class: inhibitors. purified Mm-Cpn ATPase, ADP Transcreener TR-FRET. hit rate 0.031% among 330,000. AID 504842; note: nearly all actives have a fitted effect of over 80% in size
#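 TR-FRET (320 nm excitation; 590 and 665 nm emission) reports ADP made from 10 uM ATP by 25 nM enzyme; compounds were preincubated 10 min, reaction run 30 min, both at 37°C.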
# PLK1 PBD inh: inhibitors of human PLK1 polo-box domain binding. AID 720504. P53350. Plk1 PBD binding of FITC phosphopeptide, fluorescence polarization. hit rate 2.8% among 360,000. Potency, µM, usual class: inhibitors; note: series mostly up to about 57 µM; nearly all actives have a fitted effect of over 65% in size
# VDR inh: inhibitors of human vitamin D receptor | P11473 | VDR-SRC2-3 peptide fluorescence polarization, 2 h | Potency, µM, hits mostly inhibitors | hit rate 0.93% among 400,000 | AID 504847
#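 The screen uses fluorescence polarization to detect compounds that interfere with recruitment of the SRC2-3 coactivator peptide to VDR; plates are read after 2 h at room temperature.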
# Sfp PPTase inh: inhibitors of Bacillus subtilis Sfp phosphopantetheinyl transferase | Q9F4F7 | Biochemical Sfp PPTase activity, qHTS | Potency, µM, hits mostly inhibitors | hit rate 3.5% among 310,000 | AID 1490;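 note: the enzyme is Sfp with the accession as filed and its product quenches rhodamine fluorescence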
#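 Step 1, compound plus 15 nM Sfp-PPTase, 15 min, room temperature. Step 2, add rhodamine-CoA (5 uM) and BHQ-2-YbbR (12.5 uM). Step 3, read 525/598 nm fluorescence at 0 and 30 min.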
# G9a block: blocks human histone lysine methyltransferase G9a; Q96KQ7; G9a H3K9 monomethylation, AlphaScreen, 2 h; Potency, µM (doses to about 102 µM), actives largely listed as inhibitors; hit rate 8.8% among 350,000; note: nearly all actives have a fitted effect of over 75% in size
# Target sequence (Q96KQ7 913-1193 limits assumed): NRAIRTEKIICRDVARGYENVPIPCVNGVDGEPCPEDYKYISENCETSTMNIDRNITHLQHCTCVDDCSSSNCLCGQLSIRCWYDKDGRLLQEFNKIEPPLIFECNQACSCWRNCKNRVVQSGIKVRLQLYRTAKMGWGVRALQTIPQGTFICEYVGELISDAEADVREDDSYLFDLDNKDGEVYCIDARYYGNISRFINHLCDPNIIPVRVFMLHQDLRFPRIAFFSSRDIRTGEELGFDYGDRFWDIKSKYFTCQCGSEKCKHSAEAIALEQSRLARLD
#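 AlphaScreen read-out: biotin-H3K9 peptide (500 nM) methylation by 20 nM enzyme with 20 uM SAM, 2 h at room temperature after 15 min compound preincubation; anti-monomethyl H3K9 antibody plus donor/acceptor beads, 10 min dark.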
# CCT chaperon mod: modulators of cytosolic chaperonin (CCT/TRiC) activity; purified chaperonin ATPase assay, HTRF ADP detection, 30 min; activity change, % (test concentration not listed), hits read low; hit rate 0.3% among 360,000; in the data active = activity change below about -30%
#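 First, chaperonin was dispensed at 40 nM or 20 nM final depending on batch activity. Next, compounds were pinned at 76 uM and ATP added at 10 uM. After 30 min at 37 °C, ADP detection reagents ran 30 min at ambient temperature.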
# Hits are given with their value; – = inactive; ? = inconclusive; · = not tested or not shown; [ ] = remark or other dose. Unless noted, calls come from the whole dose curve; as a rule, active = well fitted curve in the direction sought with a large enough effect; inconclusive = small, poorly fitted or top-dose-only effect, or another doubt; inactive = no such curve, though single readings can be large; an effect the other way counts as inactive or inconclusive.
SMILES,MmCpn inh,PLK1 PBD inh,VDR inh,Sfp PPTase inh,G9a block,CCT chaperon mod
COC(=O)c1ccc(-n2c(/C=C/c3cc(OC)c(OC)c(OC)c3)nc3cc(Cl)ccc3c2=O)cc1,·,·,–,·,–,·
Cc1cc(C)c2cc(CN(Cc3ccco3)C(=S)NCC3CCCO3)c(=O)[nH]c2c1 (configuration not stated),–,–,–,20µM,·,–
CCc1ccc(CN(C(=O)c2ccco2)C2CCS(=O)(=O)C2)cc1 (configuration not stated),–,–,–,–,?,–
CCN(CC)CCNC(=O)CCCCn1c(=S)[nH]c2c([nH]c3ccc(OC)cc32)c1=O,–,–,–,?,13µM,–
COC(=O)c1cc(Cl)c(NC(=O)C(C)C)cc1OC,–,–,–,–,–,–
Cc1c(NC(=S)NNC(=O)CCC(=O)O)c(=O)n(-c2ccccc2)n1C,–,–,–,44.7µM,?,–
Cc1ccc(C(=O)CC(=O)c2ccccc2)cc1,–,–,–,–,–,–
COC(=O)C=P(c1ccccc1)(c1ccccc1)c1ccccc1,·,·,–,–,·,·
C=CCc1cc(OC)ccc1OCC(O)CN1CCN(c2ccc(OC)cc2)CC1 (configuration not stated),–,–,–,–,28.2µM,–
COc1cccc(C2=Nn3c(nnc3-c3ccc(OC)cc3OC)SC2)c1,·,·,·,–,·,·
CC1(C)C(=O)C=C[C@@]2(C)C1C=C[C@@]1(C)C2CC[C@@]2(C)C(c3ccoc3)OC(=O)C3OC312 (some centres not stated),·,·,3.5µM,–,–[2.33 µM],·
COc1ccc(CNC(=O)[C@H](C)NC(=O)C2CC(=O)N(c3ccc4c(c3)OCO4)C2)cc1 (some centres not stated),–,–,–,–,–,–
O=C(NCc1cccc(Br)c1)c1ccc(-n2cnc3cccnc32)cc1,·,·,–,·,–,·
CCOc1cc(N2CCOCC2)c(OCC)cc1NC(=O)c1ccc(S(=O)(=O)N2CC(C)OC(C)C2)cc1 (configuration not stated),·,–,–,·,·,–
COc1cc(OC)cc(C(=O)N2CCN(C(=O)c3ccc(-c4ccccc4)cc3)CC2)c1,–,–,–,?,?,–
CCNc1ncc2nc(-c3ccc(F)cc3)c(=O)n(C)c2n1,·,·,–,–,–[0.501 µM],·
COc1ccc(N2CCN(C(=O)COC(=O)c3cccc(S(=O)(=O)Nc4cccc(C)c4)c3)CC2)cc1,–,–,–,·,10µM,–
COc1ccc(C(=O)NN2CCOCC2)cc1[N+](=O)[O-],–,–,–,–,·,–
COc1cccc2c1C(=O)c1c(O)c3c(c(O)c1C2=O)C[C@@](O)(C(=O)CO)C[C@@H]3OC1C[C@@H](N)[C@H](O)[C@H](C)O1 (some centres not stated),·,·,–,?,14µM,·
COc1ccc(-c2nn3c(=O)cc(CN4CCN(C(=O)c5ccc(C(C)(C)C)cc5)CC4)nc3s2)cc1,·,·,–,·,–,·
O=[N+]([O-])c1ccc(COc2ccc(Br)cc2CN2CCOCC2)cc1,–,–,–,–,50µM,–
CNC(=O)OCc1cocc1COC(=O)NC,·,–,·,·,·,–
Cn1c(-c2sc3ccccc3c2Cl)n[nH]c1=S,?,–,–,–,?,–
O=C(NC(=S)Nc1ccccc1Cl)c1csnn1,–,–,?,50µM,–,–
O=C(NNC(=O)c1ccco1)c1csc(N2CCOCC2)n1,–,–,–,·,7.1µM,–
SMILES,MmCpn inh,PLK1 PBD inh,VDR inh,Sfp PPTase inh,G9a block,CCT chaperon mod
CCN(Cc1ccccc1)C(=O)C1CCC(CNS(=O)(=O)c2ccc3c(c2)CCCC(=O)N3)CC1 (configuration not stated),·,·,–,·,–,·
Cc1ccsc1/C=N/n1c(-c2ccccc2)n[nH]c1=S,–,–,–,–,1.78µM,–
CC(O)CN(C)C (configuration not stated),·,·,–,–,–[12.7 µM],·
CC(C)CSC1=NSC2=NC(=O)/C(=C\c3coc4ccccc4c3=O)C(=N)N12,–,17µM,79µM,–,79µM,–
CCOc1ccc(C(=O)NCc2nnnn2-c2ccc(C)c(C)c2)cc1OCC,·,·,–,·,–,·
O=C(NNc1nc2ccccc2s1)Nc1ccc(Cl)c(Cl)c1,–,–,–,56.2µM,?,–
CCOc1cc(/C=C(\C#N)C(=O)Nc2cccc(C(=O)O)c2)ccc1OCc1ccc(Br)cc1,–,–,–,–,44.7µM,–
CCC(C(=O)N1CCN(c2ccccc2)CC1)n1nc(C)c2sc3ccccc3c2c1=O (configuration not stated),·,·,–,·,–,·
O=C(CC1C(=O)NCCN1Cc1ccc(Cl)c(F)c1)NC1CCCCC1 (configuration not stated),–,–,?,–,–,–
CCOC(=O)c1ccc(-n2c(=S)sc3c(=O)[nH]c(C)nc32)cc1,–,5.3µM,50µM,13µM,1.8µM,–
CCCCCCCCCCCCCCCCCCNc1ccn(C2OC(COP(=O)(O)OCC3OC(n4cc(F)c(=O)[nH]c4=O)CC3O)C(O)C2O)c(=O)n1 (configuration not stated),·,27µM,?,·,·,–
